Results reported in PubChem BioAssay AID624330 (Southern Research Specialized Biocontainment Screening …, 2012).
In all, about 340,000 compounds went through this assay and about 2,100 (0.62%) were called active.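 How the source made its calls: active means first-screen hits whose inhibition reached a set limit at any dose in the follow-up dose series; inconclusive means inhibition above the set first-screen limit but never retested; inactive means the rest.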 These entries were drawn from the full list. Measured potencies and affinities stand elsewhere.

biological target: Rac GTPase-activating protein 1 (Homo sapiens) (UniProt Q9H0H5); assay: blockers of MgcRacGAP-driven Rac1 GTP hydrolysis – biochemical, ADP Hunter fluorescence, primary and confirmatory, confirmation (AID 624330); settings: MgcRacGAP-stimulated Rac1 GTP hydrolysis, at 30 µM, hits give high values, GST-tagged Rac1 F28L mutant substrate;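 further: fluorescence reports GDP produced by GAP-driven GTP hydrolysis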
Sequence (Q9H0H5 whole entry, looked up): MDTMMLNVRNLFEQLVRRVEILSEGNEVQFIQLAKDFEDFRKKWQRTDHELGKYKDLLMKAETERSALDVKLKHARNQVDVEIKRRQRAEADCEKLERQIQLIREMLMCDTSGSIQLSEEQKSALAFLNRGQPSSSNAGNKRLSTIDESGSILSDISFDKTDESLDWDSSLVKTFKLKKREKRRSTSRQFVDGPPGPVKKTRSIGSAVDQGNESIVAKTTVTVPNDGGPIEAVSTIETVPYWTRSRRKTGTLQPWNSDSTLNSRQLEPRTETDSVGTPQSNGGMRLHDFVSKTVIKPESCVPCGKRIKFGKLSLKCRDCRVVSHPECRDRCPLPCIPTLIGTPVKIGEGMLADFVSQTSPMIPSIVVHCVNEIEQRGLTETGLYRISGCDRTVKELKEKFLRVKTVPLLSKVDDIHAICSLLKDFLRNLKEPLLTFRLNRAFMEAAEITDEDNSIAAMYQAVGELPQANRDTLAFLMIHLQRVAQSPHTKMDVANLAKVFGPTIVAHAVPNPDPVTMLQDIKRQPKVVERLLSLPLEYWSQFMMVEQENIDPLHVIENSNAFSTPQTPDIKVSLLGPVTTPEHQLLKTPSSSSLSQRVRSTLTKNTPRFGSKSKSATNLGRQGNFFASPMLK

inhibition, inactive:
COC(=O)c1c(C(=O)OC)c2ccccn2c1C(=O)c1ccc([N+](=O)[O-])cc1 -6.01%, Nc1ccc2sc(N)nc2c1 19.6%, Nc1cccc(-c2nc3ccc(N)cc3s2)c1 10.5%, Cc1nc2ccc(N)cc2s1 5.78%, Nc1ccc2nc(-c3ccccc3)sc2c1 4.03%, Nc1nc2ccc(Br)cc2s1 1.67%, Nc1ccc(-c2nc3cc(N)ccc3s2)cc1 7.4%, COc1cccc(NC(=O)CN(C)C(=O)/C=C/c2ccc3ccccc3n2)c1 0.53%, COc1ccc(-c2nc(N3CCOCC3)nc3n[nH]c(N)c23)cc1 -3.94%, COc1ccc(CCN(C)C2CCCN(S(=O)(=O)c3ccccc3)C2)cc1OC (stereo unspecified) 10.3%, O=C(CSc1ncn[nH]1)Nc1ccc(Cl)c(Cl)c1 12.3%, O=C(O)/C=C/C(=O)Nc1ccc(OCc2ccccc2)cc1 11.5%, CCOc1[nH]n(-c2ccc(Cl)cc2)c(=O)c1C=NCc1cccnc1 7.22%, O=C1OCCC1=Cc1ccccc1 -4.26%, CC1CCCC(=C\c2ccccc2)/C1=N/O (stereo unspecified) 9.75%, CC1CCC/C(=C\Nc2ccc(C(=O)O)cc2)C1=O (stereo unspecified) -1.76%, O=C1OCC/C1=C\c1ccccc1 5.73%, O=C(NC1CCS(=O)(=O)C1)c1cnccn1 (stereo unspecified) 6.19%, O=C(c1scc2c1CCCC2)N1CCOCC1 5.17%, O=C(Nn1c(-c2ccc(Br)cc2)nc2ccccc2c1=O)c1cccnc1 2.47%, CCCN(CCC)CC(O)CN1C(=O)NC(C)(C)C1=O (stereo unspecified) -0.64%, COc1ccc(C(=O)CSc2nnc(-c3cccnc3)n2Cc2ccco2)cc1 9.77%, CCCCC(=O)NCc1ccc2c(c1)cc(C)n2C 7.65%, CCCCn1c(N)nc2ccccc21 1.51%, Cc1ccc(N2CC(C(=O)NC(C)CCc3ccccc3)CC2=O)cc1 (stereo unspecified) 1.14%, Cc1cc(OCn2ccc(C(=O)O)n2)ccc1Cl 15.5%, O=C(O)c1ccccc1C(=O)N1CCN(Cc2ccc3c(c2)OCO3)CC1 6.42%, CCCNC(=S)N1CCN(Cc2ccc3c(c2)OCO3)CC1 23.5%, O=C(c1ccccc1)c1ccccc1C(=O)N1CCN(Cc2ccccc2F)CC1 15.4%, CCNC(=S)N1CCN(Cc2ccc3c(c2)OCO3)CC1 3.54%, O=C(c1ccccc1Cl)N1CCN(Cc2ccc3c(c2)OCO3)CC1 1.05%, O=C(c1cccc2ccccc12)N1CCN(Cc2ccccc2F)CC1 30.9%, O=C(/C=C/c1cccc(F)c1)N1CCN(c2ccccn2)CC1 6.78%, CCOc1ccc(OCCC(=O)Nc2ccc(N3CCOCC3)cc2N2CCOCC2)cc1 4.37%, COC(=O)c1ccsc1NC(=O)CN1CCN(c2ncccn2)CC1 -6.48%, O=C(CSc1nc2ncc(Cl)cc2[nH]1)N1CCC(Cc2ccccc2)CC1 5.18%, O=C(COc1ccccc1[N+](=O)[O-])Nc1cccc(Cl)c1N1CCOCC1 9.17%, COc1ccccc1CNc1cc(C)ccc1C -1.27%, COc1ccccc1CNc1cc(-c2ccccc2)ccc1OC 7.7%, COc1cc(OC)c(OC)cc1CNc1cc(C)ccc1OC 14.2%, COc1cc(CNc2cc(C)ccc2C)cc(OC)c1OC 6.31%, COc1ccc(CNc2cc(C)ccc2C)c(OC)c1OC 14.2%, COc1cccc(CNc2nn[nH]n2)c1OC 3.59%, O=C(c1nn2c(C(F)(F)F)cc(-c3ccccc3)nc2c1Cl)N1CCN2CCCC2C1 (stereo unspecified) 3.99%, CC(C)c1ccc(NC(=O)NC2CCN(CC(=O)Nc3cccc4ccccc34)CC2)cc1 13.1%, CNC(=O)C[C@H]1C(=O)N(C2CCCCC2)C[C@@H]1CSC 16.8%, Cc1ccccc1Nc1ncnc2c1cnn2C 12.2%, O=C(c1ccc(Cl)c(S(=O)(=O)N2CCOCC2)c1)N1CCCC1 3.9%, O=C(N1CCCCC1)N1CCN(S(=O)(=O)c2ccc(Cl)cc2)CC1 4.45%, C=CCNc1nc2c3ccccc3n(C(C)=O)c2s1 24.6%, CC(=O)n1c2ccccc2c2nc(NC(C)C)sc21 5.24%, COc1cc(C(=O)NCc2nnc(SCC(=O)N3CCCCC3)o2)cc(OC)c1OC 6.92%, CC1=CC(=O)C=C/C1=C(/c1ccc(O)cc1C)c1ccccc1S(=O)(=O)O 9.36%, Cc1cc(C(=O)CS(=O)(=O)c2ccccc2)cc(C)c1O 10.7%, CC1=C/C(=C(/c2ccc(O)c(C)c2)c2ccccc2S(=O)(=O)O)C=CC1=O 19.7%, CC1=C/C(=C(\c2ccc(O)c(C)c2)c2ccccc2S(=O)(=O)O)C=CC1=O 3.41%, COc1cc(OC)cc(C(C(=O)NCc2ccccc2)N(Cc2ccco2)C(=O)c2ccno2)c1 (stereo unspecified) 5.98%, CCc1cc2c(C)ccc(C)c2nc1SCC(=O)Nc1c(C)[nH]c(=O)[nH]c1=O -14.5%, CCOC(=O)/C(=N\Nc1ccccc1)P(=O)(c1ccccc1)c1ccccc1 5.15%, COc1ccc(C(CNC(=O)CSc2ccccc2C)N(C)C)cc1 (stereo unspecified) 6.46%, COC(=O)c1c(NC(=O)CSc2nnnn2-c2ccccc2)sc2c1CCC(C(C)(C)C)C2 (stereo unspecified) 5.4%, CC1CCC/C=C/C(=O)c2c(O)cc(O)cc2CC(=O)O1 (stereo unspecified) -7.81%, CC1CCCC=CC2CC(OC(=O)CN(C)C)CC2C(O)C=CC(=O)O1 (stereo unspecified) 3.18%, Cc1ccccc1NC(=O)/C(C#N)=C\c1cccnc1 16.7%, COc1ccccc1NC(=O)/C(C#N)=C/c1cccnc1 4.24%, CCCOc1ncnc2c1[nH]c1ccc(OC)cc12 5.1%
